Our source for the Potency values is PubChem BioAssay (NCATS).

Results filed as inconclusive are left out. Entries that show only a call come without a potency. Calls of active or inactive are those of the source. The call rests on the fitted dose curve; in most records, active means well fitted cell-killing curve with a large enough effect; inconclusive means small, poorly fitted or top-dose-only effect; inactive means flat fitted curve, though single readings scatter.
Potency means the concentration at half of the fitted maximal effect.

The test in a line: Cell Viability - LYMP2-009 (AID 968).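 Further: cells exposed to compound for 24 h at 37 °C; nearly all actives have a fitted effect of over 55% in size.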 The note with it: LYMP2-009 lymphoblastoid cell viability; series mostly up to 92.2 µM. From the text: NIH Chemical Genomics Center [NCGC]
NIH Molecular Libraries Screening Centers Network [MLSCN]
National Institutes of Environmental Health Sciences [NIEHS]
National Toxicology Program [NTP]
We have developed a 1536-well cell-based assay for quantitative high throughput screening (qHTS) against a number of cell lines to determine in vitro cytotoxicity of small molecules. This particular assay uses a human lymphoblastoid cell line (LYMP2-009) purchased from Coriell Institute for Medical Research.
NCGC Assay Protocol Summary:
The CellTiter-Glo luminescent cell viability assay (Promega) is a homogeneous method to measure the number of viable cells in culture. The end point readout of this assay is based on quantitation of intracellular ATP, an indicator of metabolic activity, using the luciferase reaction. Luciferase catalyzes the oxidation of beetle Luciferin to oxyluciferin and light in the presence of ATP. The luminescent signal is proportional to amount of ATP present.
Using the CellTiter-Glo luminescent cell viability assay, the amount of cellular ATP was measured in the lymphoblastoid cell line with complete culture medium following compound treatment for 24 hours. The assay was performed in opaque white Kalypsys 1536-well plates. In the screen, tetraoctylammonium bromide was used as positive control. Library compounds were measured for their ability to cause acute toxicity in the cell line, as reflected by a decrease in intracellular ATP levels, in a concentration-dependent manner. […] AC50 values were determined from concentration-response data modeled with the standard Hill equation.
qHTS protocol for CellTiter Glo lymphoblastoid cellular assay
[Step] [Parameter] [Value] [Description]
1. Reagent; 5 uL; 2500 lymphoblastoid cells/well
2. Time; 5 hr; 37 C incubation
4. Controls; 23 nL; Tetraoctylammonium bromide 6.4pM to 92 uM
5. Time; 24 hr; 37 C incubation
6. Reagent; 5 uL; CellTiter Glo reagent
7. Time; 30 min; Room Temperature
8. Detection; Luminescence; Viewlux plate reader
Keywords: cell viability, cytotoxicity, lymphoblastoid cell line, luminescence, NTPHTS, NTPHTS_NCGC, NIEHS, DSSTox, MLSMR, MLSCN, NIH Roadmap, qHTS, NCGC
`O=C(Cl)OCc1ccccc1`: the Potency entry is “inactive”.

On to `ClP(Cl)(Cl)(Cl)Cl`, for which the Potency entry is “inactive”.

Consider `Cc1ccc(N)cc1N`, for which the Potency result is “inactive”.

Regarding `Cc1ccc(OP(=O)(Oc2ccc(C)cc2)Oc2ccc(C)cc2)cc1`, the Potency result is “inactive”.

As to `c1ccoc1`, the Potency entry was “inactive”.

Consider `Oc1ccc(Cl)c(Cl)c1`, for which the Potency entry was “inactive”.

On to `Clc1cccc2ccccc12`, for which the Potency entry was “inactive”.

For `Brc1cccc(-c2ccccc2)c1`, the Potency result is “inactive”.

For the compound `O=C(O)CCl`, the Potency entry is “inactive”.

In the case of `CN(C)N=O`, the Potency result is “inactive”.

As for `ClCC(Br)CBr` (stereo not given), the Potency entry is “inactive”.

Turning to `Nc1cc(Cl)ccc1Cl`, the Potency result is “inactive”.

For `C/C=C/C=O`, the Potency result is “inactive”.

As to `OCCOCCO`, the Potency entry was “inactive”.

As to `Nc1ncc([N+](=O)[O-])s1`, the Potency entry is “inactive”.

Regarding `C1CC2OC2CC1C1CO1` (stereo not given), the Potency result was “inactive”.

Turning to `O=[N+]([O-])/C=C/c1ccccc1`, the Potency was 50.1 µM (active).

Turning to `CC(C#N)CCC#N` (stereo not given), the Potency result is “inactive”.

Turning to `S=C1NCCN1`, the Potency entry is “inactive”.

Consider `C=CC=O`, for which the Potency result is “inactive”.

As to `Cc1ccc(N)c(C)c1`, the Potency result was “inactive”.

In the case of `Cl/C=C/CCl`, the Potency entry was “inactive”.

Take `NNC(N)=S`: the Potency result was “inactive”.

Take `Oc1cccc(Cl)c1Cl`: the Potency result is “inactive”.

With `O=[N+]([O-])c1cccc2c([N+](=O)[O-])cccc12`, the Potency result is “inactive”.

Turning to `C=CC#N`, the Potency entry was “inactive”.

Turning to `CC(C)CON=O`, the Potency entry was “inactive”.

`CCCCCC[N+](=O)[O-]`: the Potency result is “inactive”.

In the case of `ClCCOCCCl`, the Potency result is “inactive”.

As to `N#C/C=C/C#N`, the Potency was 31.6 µM (active).

`Nc1ccc(Oc2ccc(N)cc2)cc1`: the Potency result was “inactive”.

Consider `COC(=O)Nc1cccc(OC(=O)Nc2cccc(C)c2)c1`, for which the Potency result was “inactive”.

Consider `c1ccc(OCC2CO2)cc1` (stereo not given), for which the Potency result was “inactive”.

In the case of `CCC#N`, the Potency entry is “inactive”.

Regarding `Cc1ccc(N)cc1C`, the Potency entry was “inactive”.

In the case of `c1ccc(NNc2ccccc2)cc1`, the Potency result is “inactive”.

For the compound `ClCc1ccccn1`, the Potency result is “inactive”.

Turning to `Oc1c(Cl)cccc1Cl`, the Potency entry was “inactive”.

Regarding `O=[N+]([O-])c1ccccc1O`, the Potency entry is “inactive”.

Regarding `Cc1ccc([N+](=O)[O-])cc1`, the Potency entry was “inactive”.
